{
  "source": "the supplement of paper PMC6555819",
  "data": [
    {"tested_on": "PXR homodimer (NR concentration 270 nM)", "assay": "PBM binding z-score (relative to random genomic background probes); higher = stronger binding; sequences stand for … in GC…GCGATTGACAGCGTAGAATGAAGG", "procedure,_shortened": "(§1)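 Binding buffer was PBS pH 7.4 with 2% milk, 0.02% Triton X-100, 1 mM DTT, 0.2 mg/mL BSA and 0.4 mg/ml salmon testes DNA. In it, ligand-free nuclear receptor dimers were incubated 1 h on custom Agilent 4×180K protein-binding microarrays carrying double-stranded probes. Antibodies against each partner (one per run) detected binding, and z-scores were calculated against random background probes after regression normalization of scanned fluorescence.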", "values": [
      {"sequence": "CCTTACGGGACACTGACAGGTTATAGCATTTGGA", "PBM binding z-score": 0.162},
      {"sequence": "AGAACGAGGGCAATGAGTTGAGAGCACGGGTGGC", "PBM binding z-score": 1.92},
      {"sequence": "CCTGCTAGGTCAATGGTCGGCTAAAGCAGCTCGC", "PBM binding z-score": -0.868},
      {"sequence": "CCGACTGGGGCTAAGGTTACCATACTCAGTACGA", "PBM binding z-score": -0.328},
      {"sequence": "CTTCCAAGGTCAATGCTAGGTCAGTGAAAGCATT", "PBM binding z-score": 1.63},
      {"sequence": "CATACTGGGCCAAAGGTCATTGATTCCAATGCTC", "PBM binding z-score": 1.72},
      {"sequence": "AGAACGAGGGCACGCTGAGTTGCTAGCAGAGTAG", "PBM binding z-score": -0.605},
      {"sequence": "CCTCGGAGGACCACAGGAGGTCAGAGCTGCCAGA", "PBM binding z-score": 0.21},
      {"sequence": "AGTCAAAGTTCAGGACGAGGTTACGTAAAGCACG", "PBM binding z-score": 2.59},
      {"sequence": "TCTAGTTGGTCACGGACGTCACACACGACGGGTA", "PBM binding z-score": 0.184},
      {"sequence": "TAGCCTAGGTCATTGCGCCAGTATAGTACGCATC", "PBM binding z-score": -0.0218},
      {"sequence": "TCTTTTAGATCAAGCAGGTTAAGAAAGCCTGAGT", "PBM binding z-score": 0.132},
      {"sequence": "CATACAGGGTCAGCTAGGCCACAGTAGGGACGGC", "PBM binding z-score": 0.181},
      {"sequence": "GCTAGTTGGTCAGTAAAAGGTCACACGCCGGTCG", "PBM binding z-score": 0.982},
      {"sequence": "ACAGACAAGTGAGTGAAGGTAACTCAGCTGGACG", "PBM binding z-score": -0.267},
      {"sequence": "CCTACTGGGCCATTCAGAGGTCTTTGATCATATG", "PBM binding z-score": 0.0887},
      {"sequence": "CCGACTGGGGTAGAAAGGTTACCATACCATCCGG", "PBM binding z-score": -0.0597},
      {"sequence": "CCGACTGGGGCATAAGGTTAGCATAAGCCAGCCC", "PBM binding z-score": -0.542},
      {"sequence": "CGTCAAAGTTCCACTAAGGTAACGTAAAGCACGC", "PBM binding z-score": 0.428},
      {"sequence": "CCGACTGGGGCAGATAGGTTACCATACCATCCGG", "PBM binding z-score": -0.499},
      {"sequence": "CATACAGGGTCAGCTAGGCGAGAGTAGGGACGGC", "PBM binding z-score": 0.199},
      {"sequence": "GGAACGAGGGCAAGTTGATCGCAGAGTTTGATGG", "PBM binding z-score": -0.0478},
      {"sequence": "ACAGACAGGTGATGAAGCTAACTCAGGCTATCAT", "PBM binding z-score": 0.283},
      {"sequence": "GCATATAGGTAATACAAGGTAAAAGTCCGATTGT", "PBM binding z-score": -0.11},
      {"sequence": "TCTGGGAGGACACGAAAGGTCAGAGCTCGACATC", "PBM binding z-score": 0.802},
      {"sequence": "CCGACTGGGGCAAAGTTACCATAACGCACAGCCA", "PBM binding z-score": -0.263},
      {"sequence": "AGAATGAGGTTAAGATGAGGGAAACAGAATACAT", "PBM binding z-score": 0.581},
      {"sequence": "ATATGTAGATTATCGGGTCATTCAGTTTGCGCAT", "PBM binding z-score": 6.51},
      {"sequence": "TCATATTGGTAAAGGTGAAAGTCGAACGATATGA", "PBM binding z-score": -0.162},
      {"sequence": "TCTCGGAGCACACGAAGGTCAGAGCTTTCCAGAG", "PBM binding z-score": -1.04},
      {"sequence": "CAAACTAGGTCAAGAGATCAAAGTCCGCTTCCCG", "PBM binding z-score": 0.0869},
      {"sequence": "ATCGAAAGGTCGAGGGTGAGTATACCCACCCGAA", "PBM binding z-score": -0.393},
      {"sequence": "CAGCCTAGGTCAGGGCCAGTATTGGAGGAACGTT", "PBM binding z-score": -0.593},
      {"sequence": "ATCGAAAGGTCGAAGGTGAGTGTACCCACCCGAA", "PBM binding z-score": 0.136},
      {"sequence": "CGAACTAGGTTAAGGACAGTGAATCTCCGCACGC", "PBM binding z-score": 0.015},
      {"sequence": "TCATATAGGTAATACAGGTGAAAGCCGGCATCTA", "PBM binding z-score": 0.433},
      {"sequence": "CCTGCTAGGTCATCGTCAGCTAATCTACAGTATG", "PBM binding z-score": -0.29},
      {"sequence": "TCTTGGAGATCAACAGGAGGTTAAGAAAGATCGA", "PBM binding z-score": -0.208},
      {"sequence": "GCGACTGGGGCAAAGCAGGTTACCATAAGGTTGG", "PBM binding z-score": -0.59},
      {"sequence": "TAGCCTAGGTCATGGACCAGTATACCACGCGAAC", "PBM binding z-score": -0.467}
    ]},
    {"tested_on": "RARa:RXR (NR concentration 270 nM, RXRa partner concentration 90 nM)", "assay": "PBM binding z-score (relative to random genomic background probes); higher = stronger binding; sequences stand for … in GC…GCGATTGACAGCGTAGAATGAAGG", "procedure,_shortened": "as §1", "values": [
      {"sequence": "CCTTACGGGACACTGACAGGTTATAGCATTTGGA", "PBM binding z-score": -0.0303},
      {"sequence": "AGAACGAGGGCAATGAGTTGAGAGCACGGGTGGC", "PBM binding z-score": 0.292},
      {"sequence": "CCTGCTAGGTCAATGGTCGGCTAAAGCAGCTCGC", "PBM binding z-score": 1.47},
      {"sequence": "CCGACTGGGGCTAAGGTTACCATACTCAGTACGA", "PBM binding z-score": 1.12},
      {"sequence": "CTTCCAAGGTCAATGCTAGGTCAGTGAAAGCATT", "PBM binding z-score": 6.06},
      {"sequence": "CATACTGGGCCAAAGGTCATTGATTCCAATGCTC", "PBM binding z-score": 6.32},
      {"sequence": "AGAACGAGGGCACGCTGAGTTGCTAGCAGAGTAG", "PBM binding z-score": 0.617},
      {"sequence": "CCTCGGAGGACCACAGGAGGTCAGAGCTGCCAGA", "PBM binding z-score": 2.45},
      {"sequence": "AGTCAAAGTTCAGGACGAGGTTACGTAAAGCACG", "PBM binding z-score": 4.38},
      {"sequence": "TCTAGTTGGTCACGGACGTCACACACGACGGGTA", "PBM binding z-score": 0.485},
      {"sequence": "TAGCCTAGGTCATTGCGCCAGTATAGTACGCATC", "PBM binding z-score": 2.62},
      {"sequence": "TCTTTTAGATCAAGCAGGTTAAGAAAGCCTGAGT", "PBM binding z-score": 0.889},
      {"sequence": "CATACAGGGTCAGCTAGGCCACAGTAGGGACGGC", "PBM binding z-score": 3.4},
      {"sequence": "GCTAGTTGGTCAGTAAAAGGTCACACGCCGGTCG", "PBM binding z-score": 6.11},
      {"sequence": "ACAGACAAGTGAGTGAAGGTAACTCAGCTGGACG", "PBM binding z-score": -0.183},
      {"sequence": "CCTACTGGGCCATTCAGAGGTCTTTGATCATATG", "PBM binding z-score": -0.471},
      {"sequence": "CCGACTGGGGTAGAAAGGTTACCATACCATCCGG", "PBM binding z-score": 2.45},
      {"sequence": "CCGACTGGGGCATAAGGTTAGCATAAGCCAGCCC", "PBM binding z-score": 0.115},
      {"sequence": "CGTCAAAGTTCCACTAAGGTAACGTAAAGCACGC", "PBM binding z-score": 2.22},
      {"sequence": "CCGACTGGGGCAGATAGGTTACCATACCATCCGG", "PBM binding z-score": 0.117},
      {"sequence": "CATACAGGGTCAGCTAGGCGAGAGTAGGGACGGC", "PBM binding z-score": 3.05},
      {"sequence": "GGAACGAGGGCAAGTTGATCGCAGAGTTTGATGG", "PBM binding z-score": 0.607},
      {"sequence": "ACAGACAGGTGATGAAGCTAACTCAGGCTATCAT", "PBM binding z-score": 0.275},
      {"sequence": "GCATATAGGTAATACAAGGTAAAAGTCCGATTGT", "PBM binding z-score": 0.364},
      {"sequence": "TCTGGGAGGACACGAAAGGTCAGAGCTCGACATC", "PBM binding z-score": 4.77},
      {"sequence": "CCGACTGGGGCAAAGTTACCATAACGCACAGCCA", "PBM binding z-score": -0.168},
      {"sequence": "AGAATGAGGTTAAGATGAGGGAAACAGAATACAT", "PBM binding z-score": 2.22},
      {"sequence": "ATATGTAGATTATCGGGTCATTCAGTTTGCGCAT", "PBM binding z-score": 2.84},
      {"sequence": "TCATATTGGTAAAGGTGAAAGTCGAACGATATGA", "PBM binding z-score": 1.25},
      {"sequence": "TCTCGGAGCACACGAAGGTCAGAGCTTTCCAGAG", "PBM binding z-score": 1.49},
      {"sequence": "CAAACTAGGTCAAGAGATCAAAGTCCGCTTCCCG", "PBM binding z-score": 2.57},
      {"sequence": "ATCGAAAGGTCGAGGGTGAGTATACCCACCCGAA", "PBM binding z-score": 3.41},
      {"sequence": "CAGCCTAGGTCAGGGCCAGTATTGGAGGAACGTT", "PBM binding z-score": 1.02},
      {"sequence": "ATCGAAAGGTCGAAGGTGAGTGTACCCACCCGAA", "PBM binding z-score": 4.01},
      {"sequence": "CGAACTAGGTTAAGGACAGTGAATCTCCGCACGC", "PBM binding z-score": 0.949},
      {"sequence": "TCATATAGGTAATACAGGTGAAAGCCGGCATCTA", "PBM binding z-score": 1.36},
      {"sequence": "CCTGCTAGGTCATCGTCAGCTAATCTACAGTATG", "PBM binding z-score": 2.39},
      {"sequence": "TCTTGGAGATCAACAGGAGGTTAAGAAAGATCGA", "PBM binding z-score": 1.41},
      {"sequence": "GCGACTGGGGCAAAGCAGGTTACCATAAGGTTGG", "PBM binding z-score": 0.0364},
      {"sequence": "TAGCCTAGGTCATGGACCAGTATACCACGCGAAC", "PBM binding z-score": 2.85}
    ]}
  ]
}
